Inconclusive results are not listed. The source made the active and inactive calls. The call rests on the fitted dose curve; in most records, active means well fitted inhibition curve with a large enough effect; inconclusive means small, poorly fitted or top-dose-only effect; inactive means no such curve, though single readings can be large or run the other way.

The test can be described thus: Confirmation assay for measurement of the activity of small molecule inhibitors on Zika virus induced Caspase-3 activity in human iPSC derived neural progenitor cells (hNPCs). The following applies: hNPC ZIKV-induced caspase-3/7, Caspase-Glo luminescence, 6 h; series mostly up to 46.1 µM; activity, negative = inhibition: at the top concentration. The source says: National Center for Advancing Translational Sciences [NCATS] Johns Hopkins University School of Medicine Florida State University Assay Overview: Increase in the Caspase-3 activity indicates an activation of apoptosis cell death pathway caused by Zika virus infection in certain types of neuronal cells including human neural progenitor cells (hNPCs), astrocytes, and astrocytoma cell line (SNB-19). This cell-based caspase-3 activity assay measures the increased caspase-3 activity in the human iPSC derived neural progenitor cells (hNPCs) after a 6-hour Zika virus infection with a luminescence readout. A decrease in the luminescence signal in this assay by small molecule treatment indicates an inhibitory effect of that small molecule on the Zika virus induced caspase-3 activity that may correlate with its effect on reduction of Zika virus caused cell death.
Assay Protocol Summary: The medium for hNPCs consists of DMEM/F12, N2 supplement (ThermoFisher, Cat.# 17502048), NEAA (ThermoFisher, Cat. # 11140050), 2 ug/ml heparin, 2 uM cyclopamine, and B27 (ThermoFisher, Cat. # 17504044). A Caspase-Glo 3/7 assay kit (catalog number G8092; Promega, Madison, WI) was used to detect caspase-3 activity induced by Zika virus infection in human cells. The reagent mixture was reconstituted as described in the protocol from the manufacturer. Polystyrene tissue culture treated and PDL coated white plates were obtained from Greiner Bio-One (Monroe, NC). Cells were seeded in 384- or 1536-well assay plates and cultured at 37 C with 5% CO2 for 16 to 20 hours. The typical cell seeding density in the 1536-well plate assay is 350 cells/well in 3 ul medium for hNPCs in tissue culture treated plates. Compounds were added to cells and incubated for one hour before addition of ZIKV solution to cells (2 FFU/cell). After incubation at 37 C with 5% CO2 for 6 hours, the reagent mixture of Caspase-Glo 3/7 assay kit was added to each well, followed by incubation at room temperature for 30 minutes. The luminescence intensity of the assay plates was measured using a ViewLux plate reader (PerkinElmer). Data were normalized by using the cell-containing wells without ZIKV as a negative control (0% induction of caspase 3/7 activity) and wells containing ZIKV infected cells (Caspase-3 activity induced) as a positive control (100% induction of caspase 3 activity). The percentage inhibitions of the increased Caspase-3 activity by small molecule inhibitors were then calculated.
Regarding `CCCCCNC(=O)N1CCC(CN(Cc2ccc(Cl)cc2)Cc2ccc([N+](=O)[O-])s2)C1` (stereo not given), the “activity, negative = inhibition” value was 56.3% (inactive). The same measure, in the same setting: next, `Cc1c(C(=O)O)c(O)cc2c1C(=O)c1c(O)c([C@@H]3O[C@H](CO)[C@@H](O)[C@H](O)[C@H]3O)c(O)c(O)c1C2=O`: 64.3% (inactive). `CC(C)(C)COc1ccc(-n2cc(C(=O)O)cn2)cc1C#N`: the Potency is 22.4 µM (active). Same read-out and setting: next, `Oc1cc(O)cc(/C=C/c2ccc(O)c(O)c2)c1`: 4.89 µM (active). For `Cc1nc(N)sc1-c1ccnc(Nc2ccc(N3CCOCC3)cc2)n1`, the “activity, negative = inhibition” value is -17.9% (inactive). For the molecule `COc1ccc(CC2=NN3C([C@@H](CCc4ccccc4)[C@@H](C)O)=NC(C)C3C(=O)N2)cc1OC` (stereo not given in full), the “activity, negative = inhibition” value was 8.66% (inactive). As to `Cc1ccc(O)c(-n2nc3ccccc3n2)c1`, the Potency was 4.35 µM (active). On to `COc1cc2nc(N3CCN(C(=O)C4CCCO4)CC3)nc(N)c2cc1OC` (stereo not given), for which the Potency is 9.75 µM (active). As to `O=C(Nc1cc2cc[nH]c2cn1)c1ccccc1`, the Potency is 3.46 µM (active).

Turning to `CN(C)c1ccc(/C=C2\C(=O)Nc3ccccc32)cc1`, the Potency is 7.74 µM (active). For the molecule `O=C1C[C@@H](c2ccc(O)cc2)Oc2cc(O)cc(O)c21`, the Potency is 17.3 µM (active). Regarding `CC(C)OC(=O)CCCC=CC[C@@H]1[C@H](C=C[C@@H](O)COc2cccc(C(F)(F)F)c2)[C@H](O)C[C@@H]1O`, the “activity, negative = inhibition” value is -13.3% (inactive). In the case of `CO[C@H]1C(=O)[C@]2(C)[C@@H](OC)C[C@H]3OC[C@@]3(OC(C)=O)[C@H]2[C@H](OC(=O)c2ccccc2)[C@]2(O)C[C@H](OC(=O)[C@H](O)[C@@H](NC(=O)OC(C)(C)C)c3ccccc3)C(C)=C1C2(C)C`, the “activity, negative = inhibition” value is 69.4% (inactive). Turning to `NC(=O)c1cccc2[nH]c(-c3ccc([C@H]4CCCN4)cc3F)nc12`, the Potency is 13.8 µM (active). Regarding `Cc1cc(O)c2c(c1)C(=O)c1cc(O)cc(O)c1C2=O`, the Potency is 1.95 µM (active). Take `O=c1c2ccccc2nc2n1CCc1c-2[nH]c2ccccc12`: the Potency is 4.35 µM (active). Consider `O=C(Nc1ccc(C(=O)O)c(O)c1)c1ccccc1`, for which the Potency was 4.35 µM (active). Turning to `CC[C@]1(O)C[C@H]2CN(CCc3c([nH]c4ccccc34)[C@@](C(=O)OC)(c3cc4c(cc3OC)N(C=O)[C@H]3[C@@](O)(C(=O)OC)[C@H](OC(C)=O)[C@]5(CC)C=CCN6CC[C@]43[C@@H]65)C2)C1`, the “activity, negative = inhibition” value was 46.5% (inactive).

For `C=CCCCCCCCCC(=O)O`, the “activity, negative = inhibition” value was -13.2% (inactive). The same measure, in the same setting: the value for `CCCC(=O)OC[C@@H](OC(=O)CCC)[C@@H](OC(=O)CCC)[C@H](Cn1c2nc(=O)[nH]c(=O)c-2nc2cc(C)c(C)cc21)OC(=O)CCC` was 23% (inactive). Take `Nc1ccc(-c2ccc3ccccc3n2)cc1`: the Potency is 3.88 µM (active). As for `Nc1ccc2c(c1)CN1C(=O)c3ccccc3C1=N2`, the Potency is 1.9 µM (active). For the molecule `CCN1CCC(n2cc(CNc3cc(Cl)c4ncc(C#N)c(Nc5ccc(F)c(Cl)c5)c4c3)nn2)CC1`, the “activity, negative = inhibition” value is 37.8% (inactive). Same read-out and setting: next, `COc1cccc2c1C(=O)c1c(O)c3c(c(O)c1C2=O)C[C@@](O)(C(=O)CO)C[C@@H]3O[C@H]1C[C@H](N)[C@H](O[C@@H]2CCCCO2)[C@H](C)O1`: -26% (inactive); `O=C(CS)Nc1ccccc1`: 28.8% (inactive). Consider `O=C(O)c1cccc(-c2noc(-c3ccccc3F)n2)c1`, for which the Potency is 1.73 µM (active). The same measure, in the same setting: the value for `O=C(O)CCC(=O)c1ccc(-c2ccccc2)cc1` was 19.5 µM (active); that for `C[C@H](NC(=O)C(=O)Nc1ccccc1C(C)(C)C)C(=O)N[C@@H](CC(=O)O)C(=O)COc1c(F)c(F)cc(F)c1F` was 0.245 µM (active). Regarding `C[C@@H](O[C@H]1OCCN(Cc2n[nH]c(=O)[nH]2)[C@@H]1c1ccc(F)cc1)c1cc(C(F)(F)F)cc(C(F)(F)F)c1`, the “activity, negative = inhibition” value was 31.4% (inactive). Consider `O=C(Nc1ccc([N+](=O)[O-])cc1Cl)c1cc(Cl)ccc1O`, for which the Potency was 1.73 µM (active).

With `O=S(=O)(O)c1ccc2nc(-c3ccccc3)[nH]c2c1`, the Potency was 1.23 µM (active). Regarding `COc1cc2nc(-c3ccc(N4CCN(C)CC4)cc3)nc(NCCN3CCOCC3)c2cc1OC`, the “activity, negative = inhibition” value was 69.8% (inactive).

For `Cc1[nH]c(C=C2C(=O)Nc3ccccc32)c(C)c1CCC(=O)O`, the “activity, negative = inhibition” value is 11.2% (inactive). As for `CCC(C(=O)O)c1ccc(N2Cc3ccccc3C2=O)cc1` (stereo not given), the Potency is 5.48 µM (active).

In the case of `Nc1ccc(O)c(C(=O)O)c1`, the “activity, negative = inhibition” value is -3.33% (inactive). The same measure, in the same setting: next, `CN(C)c1ccc(N=NS(=O)(=O)O)cc1`: -26.5% [at 88.3 µM] (inactive). Regarding `CS(=O)(=O)c1ccc(-c2cn3ccccc3n2)cc1`, the Potency was 3.88 µM (active). Regarding `CCCCCCCCCCCC(=O)[O][Sn]([CH2]CCC)([CH2]CCC)[O]C(=O)CCCCCCCCCCC`, the “activity, negative = inhibition” value was 5.93% (inactive). Turning to `CN(C)CCCSc1ccccc1NC(=O)/C=C/c1ccccc1`, the Potency is 17.3 µM (active). On the same count and under the same terms, next, `Cc1nc(-c2ccc(OCC(C)C)c(C#N)c2)sc1C(=O)O`: 3.88 µM (active).

(Values after PubChem BioAssay AID1224855 (National Center for Advancing Translational Sciences (NCATS), 2016).)
